# Screens deposited in PubChem BioAssay by National Center for Advancing Translational Sciences (NCATS).
# Compounds with a hit are over-represented: about 21% of the library has one in this group of screens.
# NS1 inh – qHTS Assay for Inhibitors of Influenza NS1 Protein Function | Potency, µM (doses to about 46.1 µM), for the others: at the highest dose activity, positive = more growth | 0.4% of 270,000 active; calls by dose curve; also: potency is read from the fitted curve at half-maximal effect; actives are rising curves; nearly all actives have a fitted effect of over 50% in size
#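 Recovery from NS1-induced slow growth read by OD600 in budding yeast switched to galactose assay medium (pH 6.0, -URA) at 1:100 dilution. Compound 23 nl per well; the matching strain lacking NS1 serves as control.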
# Pf growth 96h – Primary qHTS for delayed death inhibitors of the malarial parasite plastid, 96 hour incubation. P. falciparum luciferase reporter growth, 96 h. 6.9% of 320,000 active. AID 504834, 2011. Potency, µM (titrated, usually from 28.7 µM), inactives show at the top dose activity change, negative = inhibition, usual class: inhibitors; also: potency is read from the fitted curve at half-maximal effect; % is scaled to controls: 0 for no effect and ±100 for the full control effect
#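 Readout is luminescence from an integrated firefly luciferase in P. falciparum. Red cells, 2% hematocrit and 0.05% parasitemia final, were cultured with compound through two parasite generations (96 hours) at 37 C, 5% CO2.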
# Pf growth 48h – Primary qHTS for delayed death inhibitors of the malarial parasite plastid, 48 hour incubation; P. falciparum luciferase growth in erythrocytes, 48 h; Potency, µM (titrated, usually from 28.7 µM), for the others: top-dose activity change, negative = inhibition, usual class: inhibitors; 5.9% of 310,000 active; AID 504832, 2011; also: potency is read from the fitted curve at half-maximal effect; % is scaled to controls: 0 for no effect and ±100 for the full control effect
#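 Cell-based growth assay: transgenic P. falciparum expressing firefly luciferase, cultured in red cells within RPMI 1640 containing 0.5% w/v Albumax, 24 mM bicarbonate and gentamycin. A drop in luciferase activity indicates inhibition.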
# CHX counter – Cycloheximide Counterscreen for Small Molecule Inhibitors of Shiga Toxin. cell reporter, cycloheximide protein synthesis inhibition counterscreen. max response, %. 12% of 300,000 active; in the data active = max response mostly above about 13%, no sharp cut-off; inactive = mostly below about 14%; also: read at 38.3 µM for the half of the compounds with a filed dose; 0% is about no effect
# Shiga inhibitor – A qHTS for Small Molecule Inhibitors of Shiga Toxin | 9.2% of 290,000 active | Vero cells, Shiga toxin protein synthesis inhibition reporter | inhibition, % at 38.7 µM | AID 2315, 2010; in the data active = inhibition mostly above about 28%, no sharp cut-off; inactive = mostly below about 43%; also: 0% is about no effect
# An asterisk follows results filed as active; ? = inconclusive; / = no result given; [ ] = dose if it differs, or a comment. Unless noted, calls follow the shape of the dose curve; as a rule, active = well fitted inhibition curve with a large enough effect; inconclusive = small, poorly fitted or top-dose-only effect, or another doubt; inactive = no such curve, though single readings can be large or run the other way.
SMILES,NS1 inh,Pf growth 96h,Pf growth 48h,CHX counter,Shiga inhibitor
COC(=O)Cn1cc(C(=O)c2ccccc2F)c2ccccc21,-49.4%,1.65µM*,6.9%,-2.0,1.1
OCCN1CCN(C(=S)Nc2ccccc2)CC1,/,8.5%,-36.0%,-1.0,-8.4
Oc1ccc(NC(=S)N=Nc2c(O)[nH]c3ccc(Br)cc23)cc1,/,58.0%,?,11.7,24.2
CNC(=O)c1c(N)sc2c1CCCCC2,-20.3%,10.4µM*,/,-4.2,-14.2
O=C1CC(N2CCN(C(c3ccccc3)c3ccccc3)CC2)C(=O)N1Cc1ccc(N2CCCC2=O)cc1 (centres undefined),-17.9%,14.7µM*,9.28µM*,9.2,4.5
COc1ccc(Oc2ccc(/C=C/C(=O)c3cccc(OC)c3)cc2[N+](=O)[O-])cc1,-9.4%,-6.4%,-5.6%,-2.7,-12.4
CCN1C(=O)/C(=C\C=C\c2ccccc2[N+](=O)[O-])SC1=S,/,17.1%,?,21.6,42.9
CCC(C)NC(=O)CNC(=S)N(Cc1ccccc1F)C1CCCCC1 (centres undefined),-1.4%,?,0.0%,-4.1,32.3
COc1cc(CO)ccc1Oc1nc2ccccc2n2cnnc12,-0.7%,2.9%,8.6%,6.2,28.6
CCN1CCCC1CNC(=O)C(=O)NC(C)C (centres undefined),-0.4%,18.9%,39.8%,9.9,-6.9
C=CCN(c1ccc(C(=O)Nc2ccc(C)c(C)c2)cc1)S(C)(=O)=O,-16.6%,17.7%,30.2%,19.1*,36.4
COc1ccc(CN2C(=NC(=O)C3CC3)SC3CS(=O)(=O)CC32)cc1 (centres undefined),-8.8%,-15.1%,-8.3%,1.0,-6.4
CCc1[nH]nc(C(=O)NC2CCCc3c2cnn3-c2cc(C)cc(C)c2)c1C (centres undefined),-73.3%,?,74.8%,27.1*,54.6*
COc1cccc(-c2nc(-c3ccc(NC(=O)c4cccnc4)cc3)no2)c1,-8.8%,11.7µM*,?,-3.0,-12.0
O=C(Nc1ccc(F)cc1)c1cccnc1NCCc1ccccc1,1.4%,3.7µM*,?,-2.7,-11.6
COC(=O)c1ccc(COC(=O)c2ccc(N(C)C)cc2)cc1,10.4%[9.22 µM],/,43.5%,40.9*,65.3*
O=C(CSc1nccn1-c1ccc(Cl)cc1)NCc1ccc2c(c1)OCO2,-140.0%,?,/,-4.4,-5.9
COc1ccc(-c2csc3nc(-c4ccccc4)oc(=O)c23)cc1OC,-2.2%,?,22.7%,8.2,3.0
CCCN1CCC(NC(=O)C2CCCCC2C(=O)O)CC1 (centres undefined),25.3%,?,11.2%,-4.3,-8.0
O=C(Nc1cccc(F)c1)c1cccnc1,-9.2%,7.38µM*,-0.8%,-2.8,-8.1
Cc1cccc(N2CCN(S(=O)(=O)c3c(C)noc3/C=C/N(C)C)CC2)c1C,17.9%,?,?,-2.7,-2.8
COc1cccc(OC)c1C(=O)Nc1ccccc1N1CCCCC1,-57.0%,39.2%,?,-1.5,-19.7
Cc1cc(N2CCOCC2)ccc1/C=C1\SC(=O)N(C(C)C)C1=O,5.0%,203.2%,111.4%,38.9*,73.7
CC(=O)c1c(C)[nH]c(C(=O)NCCc2ccc(Cl)cc2)c1C,-5.3%,1.9%,0.0%,15.6*,36.1
Cc1ccc(CC(=O)CCc2ccccc2)cc1,/,63.7%,24.8%,/,/
SMILES,NS1 inh,Pf growth 96h,Pf growth 48h,CHX counter,Shiga inhibitor
Cc1cc(C)n2nnnc2c1C#N,10.5%,13.1µM*,18.2%,7.4,-1.6
CC(C)CN(C(=O)CCCc1nc2ccccc2c(=O)[nH]1)c1c(N)n(Cc2ccccc2)c(=O)[nH]c1=O,/,-7.6%,24.3%,/,/
CCn1c(SCC#N)nc2ccccc2c1=O,-3.5%,18.4%,-6.8%,1.1,-7.7
CCN(CC)C(=O)C1c2ccccc2Oc2ccccc21,12.8%,5.22µM*,27.7%,-1.5,15.5
COc1ccc(C2/C=C\CN(CC3CC3)C(Cc3ccccc3)C(=O)N2Cc2ccc(F)cc2)cc1 (centres undefined),/,/,/,16.3,-3.2
Cc1ccc(C23CC4CC(CC(C(=O)NC(C)C(=O)O)(C4)C2)C3)cc1 (centres undefined),13.3%,38.9%,-9.7%,2.9,-4.7
O=C(O)C1C2C=CC(C2)C1C(=O)NCc1ccc(Cl)cc1Cl (centres undefined),3.6%,5.2%,3.6%,-3.3,1.0
O=C(NC(=S)Nc1ccccn1)c1ccc(-c2ccccc2)cc1,0.4%,?,115.7%,63.2*,126.6*
Cc1ccc(N2C(=O)CC(N(CCc3ccccc3)C(=S)Nc3ccc(N(C)C)cc3)C2=O)cc1 (centres undefined),?,?,11.7µM*,-3.0,19.4
C=CCOCC(O)Cn1c(N2CCCC2)nc2c1c(=O)[nH]c(=O)n2C (centres undefined),11.5%,6.57µM*,5.2%,-2.5,-2.4
Cc1cc(C)n2nc(SCC(=O)NC3CCCC(C)C3C)nc2n1 (centres undefined),7.4%,7.0%,-23.7%,17.5,0.4
CCc1ccc(-c2nc(SCC(=O)N(C)C3CCS(=O)(=O)C3)n[nH]2)cc1 (centres undefined),/,12.1%,28.6%,/,/
Cc1c(N(C)S(=O)(=O)c2cc(C(=O)N3CCCC3)ccc2Cl)c(=O)n(-c2ccccc2)n1C,13.6%,4.65µM*,13.1µM*,3.4,-3.3
OCC1(CCOc2ccccc2)CCN(Cc2ccccc2OC(F)F)CC1,-9.4%,?,-7.2%,-2.2,-10.7
COc1ccc(-c2n[nH]c(=S)n2-c2ccc3c(c2)OCCO3)cc1,12.9%,-19.2%,-0.8%,10.9,15.9
CCSc1ncc(Cl)c(C(=O)Nc2ccc(S(N)(=O)=O)cc2)n1,4.4%,9.28µM*,5.1%,-2.8,-3.9
COc1cccc(C(=O)/C(C#N)=N/Nc2cccc(-c3ccnc(C)n3)c2)c1,-5.8%,?,?,-0.9,-8.6
O=C(CCN1C(=O)c2ccccc2S1(=O)=O)Nc1ccc2c(c1)OCCO2,-7.2%,-13.1%,21.6%,34.2*,37.4
OCCN1CCN(C(=S)NCCc2ccccc2)CC1,-1.2%,57.0%,56.6%,18.5*,70.6*
COC(=O)C1=C(c2ccccc2OCc2ccccc2)C[C@@H]2CC[C@H]1N2C(=O)NCc1ccc(Cl)cc1,/,?,9.28µM*,/,/
Cc1cc(C)c2nc(SCc3ccc([N+](=O)[O-])cc3)nc(C)c2c1,10.1%,13.1µM*,-22.5%,-7.5,-34.0
O=C1c2ccccc2NC(c2cnc3ccccc3n2)N1O (centres undefined),-123.3%,11.7%,343.0%,49.4*,71.4*
Cc1cc([N+](=O)[O-])cc(/C=N/n2c(C)nc3ccccc3c2=O)c1O,-94.9%,-29.0%,?,0.8,12.3
CCCC(=O)NC(c1ccc(N(C)C)cc1)c1ccc2cccnc2c1O (centres undefined),-99.1%,-21.9%,6.57µM*,5.7,8.5
COc1cc(Cl)ccc1OCc1cc(C(=O)NCC(C)(C)N2CCOCC2)no1,-17.3%,0.4%,-16.4%,42.6*,49.8*
